The supplement of paper PMC6411743
± gives the standard deviation of the averaged measurements. Targets with the largest changes are over-represented here; the source holds about 6,500 in all.

Compound: Nc1ncnc2c1ncn2[C@@H]1O[C@H](COP(=O)(O)OP(=O)(O)OP(=O)(O)O)[C@@H](O)[C@H]1O [adenosine triphosphate]
Assay: NP40-soluble protein abundance relative to vehicle (solubility fold change) (ratio); higher = more soluble protein in presence of ATP
How it was run: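 Data come from three independent experiments in which Dounce-homogenised Jurkat crude lysate was treated at eight concentrations from 0.1 to 10 mM. Treatment ran 10 min at room temperature and then 3 min at 37 °C, after which 0.8% NP40 and benzonase were added for 60 min at 4 °C before ultracentrifugation. The supernatant underwent TMT labelling and LC-MS/MS, and vsn-normalised intensities were expressed as fold change against the detergent-processed vehicle in each replicate.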

Chain of UniProt Q9HC36 (Q9HC36 whole entry): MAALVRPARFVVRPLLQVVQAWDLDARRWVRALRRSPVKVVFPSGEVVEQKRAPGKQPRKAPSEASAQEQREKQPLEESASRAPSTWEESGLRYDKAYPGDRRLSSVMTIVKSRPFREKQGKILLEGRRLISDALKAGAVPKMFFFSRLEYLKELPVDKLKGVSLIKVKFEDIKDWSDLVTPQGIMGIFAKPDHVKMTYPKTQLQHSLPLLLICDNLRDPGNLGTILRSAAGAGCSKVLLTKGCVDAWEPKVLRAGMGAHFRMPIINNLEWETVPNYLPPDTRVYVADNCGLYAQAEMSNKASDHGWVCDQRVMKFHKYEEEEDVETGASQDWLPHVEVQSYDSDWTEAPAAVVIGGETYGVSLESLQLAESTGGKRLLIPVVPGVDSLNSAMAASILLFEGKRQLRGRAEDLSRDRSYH
Chain of UniProt Q96CT7 (Q96CT7 whole entry): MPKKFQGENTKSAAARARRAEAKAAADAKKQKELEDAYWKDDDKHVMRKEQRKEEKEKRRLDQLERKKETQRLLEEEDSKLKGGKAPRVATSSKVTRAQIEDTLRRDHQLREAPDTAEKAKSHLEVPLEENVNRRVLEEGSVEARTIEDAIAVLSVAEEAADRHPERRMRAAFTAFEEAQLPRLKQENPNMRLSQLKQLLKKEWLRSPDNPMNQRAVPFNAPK
Chain of UniProt Q9P2K8 (Q9P2K8 whole entry): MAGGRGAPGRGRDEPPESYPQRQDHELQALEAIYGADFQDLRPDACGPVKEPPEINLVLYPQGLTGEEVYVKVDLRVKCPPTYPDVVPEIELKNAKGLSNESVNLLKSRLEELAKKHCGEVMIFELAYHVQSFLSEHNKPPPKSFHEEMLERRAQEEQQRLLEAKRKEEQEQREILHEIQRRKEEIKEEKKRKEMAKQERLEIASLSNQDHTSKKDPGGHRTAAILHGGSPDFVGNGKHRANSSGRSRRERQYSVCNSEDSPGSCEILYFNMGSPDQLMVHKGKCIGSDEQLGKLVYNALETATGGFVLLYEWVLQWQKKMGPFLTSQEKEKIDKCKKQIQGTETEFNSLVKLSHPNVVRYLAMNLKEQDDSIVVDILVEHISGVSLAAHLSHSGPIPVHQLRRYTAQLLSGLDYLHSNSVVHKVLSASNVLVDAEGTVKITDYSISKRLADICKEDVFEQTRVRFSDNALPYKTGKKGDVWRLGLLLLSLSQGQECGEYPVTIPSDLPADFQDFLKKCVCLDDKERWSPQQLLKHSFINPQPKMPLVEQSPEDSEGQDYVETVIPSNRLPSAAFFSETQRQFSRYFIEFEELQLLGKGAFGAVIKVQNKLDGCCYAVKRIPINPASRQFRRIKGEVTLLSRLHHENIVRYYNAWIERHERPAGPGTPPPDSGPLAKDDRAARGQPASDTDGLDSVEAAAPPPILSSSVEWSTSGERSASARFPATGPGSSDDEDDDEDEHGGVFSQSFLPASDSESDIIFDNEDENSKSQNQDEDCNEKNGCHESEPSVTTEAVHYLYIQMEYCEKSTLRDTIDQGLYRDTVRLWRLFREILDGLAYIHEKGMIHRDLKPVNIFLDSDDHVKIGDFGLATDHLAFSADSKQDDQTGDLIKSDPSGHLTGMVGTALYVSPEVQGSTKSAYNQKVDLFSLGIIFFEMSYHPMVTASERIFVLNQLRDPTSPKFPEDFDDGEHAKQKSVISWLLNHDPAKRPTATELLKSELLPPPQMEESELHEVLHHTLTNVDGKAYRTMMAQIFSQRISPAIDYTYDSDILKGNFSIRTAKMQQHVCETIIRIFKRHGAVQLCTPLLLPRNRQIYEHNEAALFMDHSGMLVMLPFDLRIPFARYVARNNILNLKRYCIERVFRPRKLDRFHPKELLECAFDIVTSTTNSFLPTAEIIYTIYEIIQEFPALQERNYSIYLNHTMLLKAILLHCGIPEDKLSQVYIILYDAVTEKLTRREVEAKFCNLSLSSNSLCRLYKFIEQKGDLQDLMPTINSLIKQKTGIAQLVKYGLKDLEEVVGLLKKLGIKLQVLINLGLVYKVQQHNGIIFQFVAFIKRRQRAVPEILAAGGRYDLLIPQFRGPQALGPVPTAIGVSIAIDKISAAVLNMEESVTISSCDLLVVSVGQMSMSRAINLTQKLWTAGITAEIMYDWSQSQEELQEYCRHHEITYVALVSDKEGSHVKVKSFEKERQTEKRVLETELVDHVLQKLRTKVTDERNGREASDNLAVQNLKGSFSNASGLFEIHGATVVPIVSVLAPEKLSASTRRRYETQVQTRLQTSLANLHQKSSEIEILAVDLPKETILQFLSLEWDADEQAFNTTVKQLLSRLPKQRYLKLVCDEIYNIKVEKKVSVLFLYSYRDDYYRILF
Chain of UniProt Q8WXX5 (Q8WXX5 whole entry): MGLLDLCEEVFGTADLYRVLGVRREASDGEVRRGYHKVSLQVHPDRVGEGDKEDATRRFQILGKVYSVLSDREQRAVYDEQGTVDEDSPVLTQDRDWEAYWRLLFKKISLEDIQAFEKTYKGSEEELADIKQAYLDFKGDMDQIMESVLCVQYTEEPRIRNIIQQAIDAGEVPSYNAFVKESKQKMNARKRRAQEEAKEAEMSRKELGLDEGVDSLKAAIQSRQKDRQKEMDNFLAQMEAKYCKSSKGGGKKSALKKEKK
Chain of UniProt Q96KM6 (Q96KM6 whole entry): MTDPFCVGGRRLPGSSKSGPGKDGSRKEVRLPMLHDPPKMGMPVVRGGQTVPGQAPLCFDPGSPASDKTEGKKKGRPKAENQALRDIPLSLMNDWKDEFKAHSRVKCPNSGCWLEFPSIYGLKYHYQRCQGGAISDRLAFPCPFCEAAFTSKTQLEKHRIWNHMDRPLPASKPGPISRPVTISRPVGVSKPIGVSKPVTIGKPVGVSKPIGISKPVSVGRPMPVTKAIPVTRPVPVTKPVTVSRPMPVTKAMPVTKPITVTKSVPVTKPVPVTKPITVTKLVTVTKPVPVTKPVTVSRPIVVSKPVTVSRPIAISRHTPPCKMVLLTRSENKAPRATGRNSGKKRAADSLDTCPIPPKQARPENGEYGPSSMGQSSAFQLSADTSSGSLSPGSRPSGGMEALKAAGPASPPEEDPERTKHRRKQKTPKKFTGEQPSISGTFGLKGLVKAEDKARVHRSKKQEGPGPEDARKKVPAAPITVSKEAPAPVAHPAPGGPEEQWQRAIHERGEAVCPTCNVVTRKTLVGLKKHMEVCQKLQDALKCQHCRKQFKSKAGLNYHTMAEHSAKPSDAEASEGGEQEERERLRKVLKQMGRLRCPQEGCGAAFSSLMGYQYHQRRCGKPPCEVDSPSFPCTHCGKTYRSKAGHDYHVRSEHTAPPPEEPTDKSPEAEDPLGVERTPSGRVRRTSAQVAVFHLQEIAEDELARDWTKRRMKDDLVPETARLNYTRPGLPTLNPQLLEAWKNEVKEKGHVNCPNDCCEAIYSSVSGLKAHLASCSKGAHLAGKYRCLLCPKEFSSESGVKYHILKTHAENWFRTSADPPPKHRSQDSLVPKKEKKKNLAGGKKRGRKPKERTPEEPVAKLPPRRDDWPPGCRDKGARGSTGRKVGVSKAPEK
Chain of UniProt Q9NQG5 (Q9NQG5 whole entry): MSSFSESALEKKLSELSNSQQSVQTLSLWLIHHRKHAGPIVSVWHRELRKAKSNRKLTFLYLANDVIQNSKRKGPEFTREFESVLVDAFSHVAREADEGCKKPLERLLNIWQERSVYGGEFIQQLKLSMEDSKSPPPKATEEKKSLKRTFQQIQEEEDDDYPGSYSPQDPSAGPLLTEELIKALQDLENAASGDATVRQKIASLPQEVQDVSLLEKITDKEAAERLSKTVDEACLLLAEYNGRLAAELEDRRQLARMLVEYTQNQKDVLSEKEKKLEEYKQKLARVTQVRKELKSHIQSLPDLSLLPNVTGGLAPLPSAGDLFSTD
Chain of UniProt Q96EZ8 (Q96EZ8 whole entry): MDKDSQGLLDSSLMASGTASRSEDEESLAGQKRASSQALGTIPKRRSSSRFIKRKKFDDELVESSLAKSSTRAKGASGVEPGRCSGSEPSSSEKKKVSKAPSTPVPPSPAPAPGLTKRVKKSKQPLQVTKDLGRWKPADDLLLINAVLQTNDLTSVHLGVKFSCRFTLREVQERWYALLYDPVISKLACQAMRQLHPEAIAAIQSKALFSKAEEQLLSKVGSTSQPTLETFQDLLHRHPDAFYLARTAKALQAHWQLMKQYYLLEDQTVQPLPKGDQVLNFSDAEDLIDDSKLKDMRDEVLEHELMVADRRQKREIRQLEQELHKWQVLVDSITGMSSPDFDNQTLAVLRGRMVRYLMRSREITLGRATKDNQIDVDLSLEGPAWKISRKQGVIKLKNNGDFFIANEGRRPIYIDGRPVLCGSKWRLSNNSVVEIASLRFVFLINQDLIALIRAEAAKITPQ
Chain of UniProt Q9BVC6 (Q9BVC6 whole entry): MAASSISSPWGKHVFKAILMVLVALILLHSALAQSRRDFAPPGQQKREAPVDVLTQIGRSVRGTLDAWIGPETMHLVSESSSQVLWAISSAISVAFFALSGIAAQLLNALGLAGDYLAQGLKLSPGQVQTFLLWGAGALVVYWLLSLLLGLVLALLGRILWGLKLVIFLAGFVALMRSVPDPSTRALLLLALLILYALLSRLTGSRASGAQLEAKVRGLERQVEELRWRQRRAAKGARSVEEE

Target	NP40-soluble protein abundance (concentration: 1mM)	NP40-soluble protein abundance (concentration: 2mM)	NP40-soluble protein abundance (concentration: 4mM)	NP40-soluble protein abundance (concentration: 6mM)	NP40-soluble protein abundance (concentration: 8mM)	NP40-soluble protein abundance (concentration: 10mM)
UniProt Q9NVI7-2	1.54 ± 0.05	1.64 ± 0.086	1.8 ± 0.086	1.89 ± 0.29	2.2 ± 0.2	2.35 ± 0.26
TMEM109 (UniProt Q9BVC6)	0.943 ± 0.051	0.962 ± 0.066	0.999 ± 0.082	0.915 ± 0.03	0.955 ± 0.046	0.91 ± 0.074
TDP1 (UniProt Q9NUW8)	1.02 ± 0.032	1.02 ± 0.046	0.983 ± 0.063	1 ± 0.069	0.985 ± 0.049	1.01 ± 0.062
NMNAT1 (UniProt Q9HAN9)	1.33 ± 0.36	3.44 ± 2.5	3.91 ± 2.9	4.35 ± 3.5	3.99 ± 2.9	3.99 ± 3
UniProt Q9HC36	1.11 ± 0.06	1.29 ± 0.068	1.57 ± 0.13	1.8 ± 0.21	2.03 ± 0.2	2.37 ± 0.32
DNAJC9 (UniProt Q8WXX5)	1.04 ± 0.024	1.13 ± 0.012	1.34 ± 0.04	1.55 ± 0.057	1.73 ± 0.12	1.76 ± 0.1
UniProt Q9H0S4|Q9H0S4-2	1.18 ± 0.12	1.23 ± 0.072	1.44 ± 0.03	1.5 ± 0.09	1.79 ± 0.073	1.99 ± 0.11
UniProt Q9UEY8|Q9UEY8-2	1.01 ± 0.019	1.02 ± 0.018	1.01 ± 0.014	1.02 ± 0.035	0.99 ± 0.023	1.004 ± 0.0086
UniProt Q9UBF8-2	0.962 ± 0.044	0.961 ± 0.065	0.9581 ± 0.0056	0.938 ± 0.011	0.9049 ± 0.007	0.928 ± 0.026
PIEZO1 (UniProt Q92508)	1.1 ± 0.12	1.09 ± 0.13	1.14 ± 0.24	1.14 ± 0.12	1.09 ± 0.12	1.09 ± 0.012
RPRD1B (UniProt Q9NQG5)	0.969 ± 0.12	0.943 ± 0.039	0.971 ± 0.049	0.993 ± 0.089	1.02 ± 0.034	0.854 ± 0.15
RPGR (UniProt Q92834)	1.03 ± 0.099	1.08 ± 0.039	1.05 ± 0.036	1.07 ± 0.067	1.067 ± 0.0066	1.05 ± 0.013
PAFAH2 (UniProt Q99487)	1 ± 0.098	1.01 ± 0.074	0.978 ± 0.053	1 ± 0.27	0.992 ± 0.05	1.02 ± 0.064
NCOA5 (UniProt Q9HCD5)	1.09 ± 0.031	1.22 ± 0.056	1.49 ± 0.062	1.85 ± 0.12	2.23 ± 0.12	2.76 ± 0.14
UniProt Q96IX5	0.875 ± 0.049	0.935 ± 0.11	0.936 ± 0.16	0.976 ± 0.15	0.909 ± 0.16	0.99 ± 0.14
QTRT1 (UniProt Q9BXR0)	1.01 ± 0.12	0.995 ± 0.091	1.02 ± 0.049	0.925 ± 0.14	0.994 ± 0.049	0.985 ± 0.051
UniProt Q96LT9|Q96LT9-2	1.31 ± 0.027	1.46 ± 0.034	1.75 ± 0.15	1.95 ± 0.12	1.78 ± 0.02	2.06 ± 0.096
CCDC124 (UniProt Q96CT7)	1.08 ± 0.15	1.14 ± 0.089	1.3 ± 0.2	1.56 ± 0.2	1.64 ± 0.1	1.96 ± 0.36
ZNF512B (UniProt Q96KM6)	1.01 ± 0.04	1.05 ± 0.02	1.07 ± 0.024	1.12 ± 0.044	1.08 ± 0.03	1.08 ± 0.043
UniProt Q96GM8|Q96GM8-2	1.06 ± 0.095	1.22 ± 0.14	1.35 ± 0.12	1.38 ± 0.12	1.53 ± 0.13	1.82 ± 0.32
UniProt Q9NVR5	0.965 ± 0.028	0.98 ± 0.039	1 ± 0.047	1.04 ± 0.065	1.01 ± 0.12	0.967 ± 0.044
UniProt Q9NNW7|Q9NNW7-2	1.01 ± 0.04	0.942 ± 0.011	0.983 ± 0.067	0.951 ± 0.02	0.949 ± 0.057	0.958 ± 0.1
UniProt Q9HCM7	1.71 ± 0.25	1.84 ± 0.31	2.2 ± 0.52	2.13 ± 0.52	2.62 ± 0.69	2.78 ± 0.79
UniProt Q9UG63|Q9UG63-2	1.09 ± 0.033	1.15 ± 0.039	1.42 ± 0.019	1.67 ± 0.095	2.16 ± 0.093	2.59 ± 0.25
PNKP (UniProt Q96T60)	1.04 ± 0.02	1.0346 ± 0.00031	1.03 ± 0.022	1.05 ± 0.023	1.11 ± 0.036	1.157 ± 0.011
UniProt Q96EZ8|Q96EZ8-2|Q96EZ8-3	1.08 ± 0.04	1.06 ± 0.053	1.08 ± 0.013	1.09 ± 0.093	1.14 ± 0.038	1.18 ± 0.044
EIF2AK4 (UniProt Q9P2K8)	1.04 ± 0.096	1.02 ± 0.078	1.02 ± 0.071	0.967 ± 0.073	1.03 ± 0.056	1.03 ± 0.082
UniProt Q96GN5|Q96GN5-4|Q96GN5-2	1.09 ± 0.19	1.16 ± 0.23	1.23 ± 0.36	1.29 ± 0.35	1.34 ± 0.41	1.42 ± 0.57
MRPS31 (UniProt Q92665)	0.994 ± 0.058	0.93 ± 0.066	0.871 ± 0.062	0.923 ± 0.14	0.865 ± 0.088	0.857 ± 0.073
UniProt Q9NUL3-3|Q9NUL3-8|A0A0A0MTD1|E7EPX0|E7EVJ4|F8VPI7|A0A0A0MTC5|E9PH62|Q9NUL3|Q9NUL3-2	0.971 ± 0.048	1.11 ± 0.13	1.02 ± 0.057	1.11 ± 0.15	1.16 ± 0.099	1.3 ± 0.11
